Assay [1] can be described thus: NCI Yeast Anticancer Drug Screen. Data for the rad50 strain (AID 155).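 Note: 0% = growth of vehicle-only cultures of the same strain.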 The conditions noted are these: S. cerevisiae rad50 strain growth inhibition, active compounds read high; at 50.0 µM unless noted. Put shortly: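 DNA repair mutant yeast, compound exposure, growth read-out; inhibition is taken relative to vehicle.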
Assay [2] can be described thus: NCI Yeast Anticancer Drug Screen. Data for the mec2-1 strain (AID 157). As to conditions: S. cerevisiae mec2-1 strain, active compounds read high; at 50.0 µM unless noted. Put shortly:
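Mutant yeast (mec2-1) grown with compound; growth inhibition relative to vehicle control reported.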

Assay [3] in a line: NCI Yeast Anticancer Drug Screen. Data for the sgs1 mgt1 strain (AID 161).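 Note: 0% = growth of cultures given vehicle only.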 As to conditions: S. cerevisiae sgs1 mgt1 strain, active compounds read high; at 50.0 µM unless noted. In outline:
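Growth of a repair-deficient yeast mutant was monitored after compound treatment and expressed as inhibition relative to vehicle-treated cultures.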

A short description of assay [4]: NCI Yeast Anticancer Drug Screen. Data for the cln2 rad14 strain (AID 165).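 Note: 0% = growth equal to vehicle treated cultures.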 As to conditions: S. cerevisiae cln2 rad14 strain, active compounds read high; at 50.0 µM unless noted. Put shortly:
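Readout is yeast growth inhibition versus vehicle-treated controls, using a strain with cln2 and rad14 alterations exposed to compound.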

Assay [5] is described as follows: NCI Yeast Anticancer Drug Screen. Data for the bub3 strain (AID 167). As to conditions: S. cerevisiae bub3 mutant strain, active compounds read high; at 50.0 µM unless noted. Put shortly: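 In this screen, a yeast mutant lacking normal mitotic checkpoint function is challenged with compound. Relative growth versus vehicle gives the inhibition value.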
Assay [6] in a line: NCI Yeast Anticancer Drug Screen. Data for the mlh1 rad18 strain (AID 175). The conditions noted are these: S. cerevisiae mlh1 rad18 strain growth inhibition, active compounds read high; at 50.0 µM unless noted. In outline: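 Genetically defined yeast (DNA repair-deficient) exposed to compounds; growth inhibition determined relative to vehicle.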

Compounds without any hit were thinned out: in the full panel of roughly 79,000, 15% have a hit. Values without a mark were called inactive. Active and inactive are the calls of the source. Cut-off read from the data, not from the text of the source: active = growth inhibition above about 70%; inactive = the rest. Where a SMILES comes first, the peptide text is derived from it. The star is where a group is joined. Boc = CC(C)(C)OC(=O)*; OBn = c1ccc(CO*)cc1

Consider `C/C(=N\NC(N)=O)C1(O)CCCCC1`, for which the growth inhibition is -15.3% in assay [1]; -26.7% in assay [2]; -17.3% in assay [3]; 4.45% in assay [4]; -19.1% in assay [5]; -11% in assay [6].

In the case of `Cc1[nH]c(=O)nc(N/N=C/c2ccc(Cl)cc2)c1C(=O)NC(C)(CO)CO`, the growth inhibition in assay [1] was -30.6%; in assay [2] it was -14.6%; in assay [3] it was -43.5%; in assay [4], -10.4%; in assay [5] it was 16.7%; in assay [6], -3.45%.

For `O=C(/C=C/c1ccc(-c2ccccc2)cc1)c1ccccc1`, the growth inhibition in assay [1] was -16.7%; in assay [2], -24.8%; in assay [3], 7.75%; in assay [4], -3.3%; in assay [5] it was -20.6%; in assay [6] it was -17.6%.

With `Cn1nnnc1NCc1ccccc1`, the growth inhibition in assay [1] is -2.55%; in assay [2], 5.35%; in assay [3], -5.85%; in assay [4], -24.6%; in assay [5], -2%; in assay [6], 5.15%.

Regarding `NC(=O)Cc1ccc2c3c(cccc13)CC2`, the growth inhibition is 15.4% in assay [1]; 5.45% in assay [2]; 2.45% in assay [3]; -34.2% in assay [4]; 11.8% in assay [5]; 9.05% in assay [6].

As for `Cc1ccc(N2C(=O)CC(N3CCCCC3)C2=O)cc1` (stereo not given), the growth inhibition was 29.1% in assay [1]; 37.7% in assay [2]; 68.2% in assay [3]; 13.2% in assay [4]; -2.05% in assay [5]; 80.2% (active) in assay [6].

`O=C(O)CCC1NC(/C(=C/c2ccccc2O)NC(=O)c2ccccc2)OC1=O` (stereo not given): the growth inhibition in assay [1] was -0.75%; in assay [2] it was -8.1%; in assay [3], -14.1%; in assay [4], -19.1%; in assay [5], -8.25%; in assay [6], -16.1%.

For `ClC1c2cccc3cccc(c23)C1Cl` (stereo not given), the growth inhibition in assay [1] was 6.95%; in assay [2], 8.75%; in assay [3], -0.6%; in assay [4] it was 4.45%; in assay [5], 7.5%; in assay [6], 10.7%.

Regarding `c1ccc(OC2=NC3=S(S2)SC(Oc2ccccc2)=N3)cc1`, the growth inhibition is 43.2% in assay [1]; -4.15% in assay [2]; 56.7% in assay [3]; 10.6% in assay [4]; 12.5% in assay [5]; -3.35% in assay [6].

`CC(C)CC(NC(=O)C(Cc1ccccc1)NC(=O)C(Cc1ccccc1)NC(=O)OC(C)(C)C)C(=O)OCc1ccccc1` (stereo not drawn) (Boc-Phe-Phe-Leu-OBn; configuration not given here): the growth inhibition in assay [1] is -3.15%; in assay [2], -10.3%; in assay [3], -5.95%; in assay [4] it was -7.2%; in assay [5], 0.95%; in assay [6], 5.95%.

Regarding `CCCCCCCCN1CCOCCOCCN(CCCCCCCC)c2nc(Cl)nc(n2)NCCOCCOCCNc2nc(Cl)nc1n2`, the growth inhibition in assay [1] was 7.8%; in assay [2] it was -16.1%; in assay [3], -21.8%; in assay [4] it was -9.7%; in assay [5], -5%; in assay [6], 7.7%.

For `O=C(O)CCNCCC(=O)O`, the growth inhibition is 8.45% in assay [1]; -6.75% in assay [2]; 3.6% in assay [3]; -25.5% in assay [4]; 5.05% in assay [5]; 9.7% in assay [6].

As for `C/C(=N\NC(=S)Nc1ccccc1)[C@H]1C2CCC(C2)C1C/C=C\CCCC(=O)O` (stereo not given in full), the growth inhibition in assay [1] is 26.1%; in assay [2], 17.3%; in assay [3], 25.9%; in assay [4] it was 48.1%; in assay [5], 37.5%; in assay [6], 13.4%.

For the molecule `Cc1ccc(O)c(C=NCCN=Cc2cc(C)ccc2O)c1.[Cu+2]`, the growth inhibition in assay [1] is 1.9%; in assay [2], 5.25%; in assay [3] it was 6.15%; in assay [4], 8.45%; in assay [5], -20.6%; in assay [6] it was 13.3%.

Turning to `O=[N+]([O-])c1cc(Cl)ccc1S(=O)(=O)N1CCCc2cc(Cl)ccc21`, the growth inhibition in assay [1] was 66.2%; in assay [2], 51.8%; in assay [3], 64.8%; in assay [4], 62.1%; in assay [5] it was 63.6%; in assay [6] it was 62%.

Take `CN1C(C)(C)CC(=O)C(Br)C1(C)C` (stereo not given): the growth inhibition was -37.8% in assay [1]; -45% in assay [2]; -33.8% in assay [3]; -6.2% in assay [4]; -6.75% in assay [5]; -29.4% in assay [6].

Regarding `CCN(CC)c1ccc2cc(-c3csc(-c4ccc(N(C)C)cc4)n3)c(=O)oc2c1`, the growth inhibition in assay [1] was 26.5%; in assay [2], 12.7%; in assay [3] it was -5.25%; in assay [4], 16.9%; in assay [5], -13.1%; in assay [6], -20.3%.

Consider `OC(c1ccccc1)c1ccc(C(O)c2ccccc2)cc1` (stereo not given), for which the growth inhibition in assay [1] is -14.2%; in assay [2], -19.1%; in assay [3] it was -8.85%; in assay [4], 33.3%; in assay [5], 5.5%; in assay [6], -8.75%.

Take `c1cc(-c2cnc(-c3ccc4c(c3)CCCO4)o2)ccn1`: the growth inhibition is 40.5% in assay [1]; 29.9% in assay [2]; 31.6% in assay [3]; 17.9% in assay [4]; 46.5% in assay [5]; 44.1% in assay [6].

As to `O=C1c2c(ccc3c2CCCC3)CC1Cc1ccc2c(c1)CCCC2` (stereo not given), the growth inhibition in assay [1] is -22%; in assay [2] it was -15.2%; in assay [3], -18.8%; in assay [4], -25.1%; in assay [5], -17.4%; in assay [6], -37.7%.

These data come from PubChem BioAssay (NCI).
